Source: PubChem BioAssay
A selection: hits, their analogues and other compounds. The true share with any hit is near 0.9%.
SRC1 TRFRET art = TR-FRET detection interference compounds, primary screen, artefact control for PPARgamma SRC-1 recruitment agonists, biochemical, TR-FRET emission ratio; TR-FRET detection artefact counter-screen; active compounds read high; hit rate 0.34% among 99,000; TR-FRET ratio at 8 µM; in the data active means TR-FRET ratio above about 2300
SRC3 TRFRET art = TR-FRET detection interference compounds, artefact control for PPARgamma SRC-3 recruitment agonists, biochemical, TR-FRET ratio. TR-FRET ratio at 8 µM. TR-FRET artefact counter-screen, PPARgamma/SRC-3 format; active compounds read high. hit rate 0.39% among 99,000
PPARg SRC-3 ag = PPARgamma agonists recruiting SRC-3 coactivator, primary screen, biochemical | Peroxisome proliferator-activated receptor gamma (Homo sapiens), P37231 | biochemical PPARgamma/SRC-3 coactivator recruitment assay | activation, % at 8 µM | hit rate 0.26% among 200,000 | AID 731, 2007; in the data active means activation above about 23%;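 further: 0% = DMSO and 100% = reference agonist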
Target sequence (P37231 whole entry, looked up): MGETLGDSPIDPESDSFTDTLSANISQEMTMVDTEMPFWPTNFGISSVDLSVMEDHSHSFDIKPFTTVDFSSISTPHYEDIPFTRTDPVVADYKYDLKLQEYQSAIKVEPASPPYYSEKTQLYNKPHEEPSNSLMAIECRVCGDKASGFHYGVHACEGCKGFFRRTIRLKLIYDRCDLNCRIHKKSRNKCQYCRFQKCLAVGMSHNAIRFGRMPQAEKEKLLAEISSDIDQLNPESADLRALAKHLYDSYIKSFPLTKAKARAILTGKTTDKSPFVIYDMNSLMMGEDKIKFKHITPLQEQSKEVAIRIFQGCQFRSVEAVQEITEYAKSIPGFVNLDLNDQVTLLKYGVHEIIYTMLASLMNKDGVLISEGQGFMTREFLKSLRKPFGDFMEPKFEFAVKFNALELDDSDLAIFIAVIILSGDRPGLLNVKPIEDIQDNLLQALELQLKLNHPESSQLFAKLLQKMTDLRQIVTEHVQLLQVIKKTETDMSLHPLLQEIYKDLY
PPARg SRC-2 ag = agonists of PPARg-SRC-2 recruitment, primary screen, biochemical, HTS. PPARgamma LBD-SRC-2 recruitment. activation, % at 8 µM. hit rate 0.34% among 200,000; in the data active means activation above about 22%;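 further: 0% = vehicle and 100% = reference agonist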
PPARg SRC1 recr = PPARgamma agonists recruiting SRC-1 coactivator, primary screen, biochemical; activation, % at 8 µM; PPARgamma-SRC-1 coactivator recruitment biochemical assay; hit rate 0.41% among 200,000; in the data active means activation above about 19%;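 further: 0% = DMSO and 100% = reference agonist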
SRC2 TRFRET art = TR-FRET signal artefacts, primary screen, artefact control for PPARgamma SRC-2 agonist project, biochemical; TR-FRET artefact counter-screen; active compounds read high; hit rate 0.4% among 200,000; TR-FRET ratio at 8 µM
* marks the source's active call; other numbers are inactive results; . = no result given. Unless noted, no stated cut-off is given here; in the data, active means TR-FRET ratio above about 2000; inactive means the rest.

SMILES | SRC1 TRFRET art | SRC3 TRFRET art | PPARg SRC-3 ag | PPARg SRC-2 ag | PPARg SRC1 recr | SRC2 TRFRET art
Cc1ccc(-c2noc(-c3ccoc3C)n2)cc1 | 1799 | 1568 | 0 | -7 | 5 | 1449
COc1ccccc1N1CCN(C(=O)CCCN2C(=O)c3cccc4cccc(c34)C2=O)CC1 | 1913 | 1793 | 1 | 2 | -3 | 1394
COc1cc(NC(=O)c2cc(Cl)ccc2Cl)ccc1-c1cc2ccccc2oc1=O | . | . | 4 | 2 | 8 | 2091*
CC(=O)NC1=NC(=O)/C(=C/c2cc(C)n(-c3ccc(NC(C)=O)cc3)c2C)S1 | 1777 | 2601* | 24* | 5 | 3 | 1615
CSc1ncccc1C(=O)Nc1ccc(S(=O)(=O)NC2=NCCCCC2)cc1 | 1809 | 1606 | 2 | 1 | 0 | 1558
COc1ccc(/C=C2/C(=O)N(c3nc4ccccc4s3)N=C2CSc2ccc(Cl)cc2)cc1 | 2577* | 2197* | 5 | 0 | 5 | 1737
O=C(CSc1nnc(-c2ccc(F)cc2)c2ccccc12)Nc1c(F)cccc1F | 1814 | 1547 | -1 | 17 | 8 | 1603
CCOC(=O)C1C(=O)C=C(c2ccc(C)cc2)CC1c1ccccc1 (stereo unspecified) | 2102 | 1705 | 0 | 11 | 8 | 2001*
N#Cc1cc(O)c(-n2nnc3ccccc32)cc1C#N | 1742 | 1347 | 0 | 26* | -4 | 1747
Cc1cc(N/N=C/c2ccc([N+](=O)[O-])o2)nc2ccccc12 | 1831 | 2083* | 9 | 10 | 11 | 1789
S=C(c1cn(CCOc2ccccc2)c2ccccc12)N1CCCC1 | . | . | 7 | 1 | -1 | 1705
CCOc1cc(/C=N/NC(=O)c2ccc(O)cc2)ccc1Oc1nc(Cl)ncc1F | 2558* | 1632 | 5 | 9 | 13 | 1608
CCCCSc1nnc([C@H](C)NC(=O)OC(C)(C)C)o1 | . | . | -7 | 39* | 1 | 2298*
C=CCNC(=S)Nc1ccc2nsnc2c1 | 2407* | 1866 | 10 | 7 | 6 | 1662
COc1ccc(CCCc2n[nH]c(=S)o2)cc1 | 1887 | 1430 | -1 | -2 | 7 | 2009*
COC(=O)c1ccc2c(c1)NC(=O)CS2 | 1887 | 1558 | -2 | 7 | 2 | 1672
Cc1csc(C(C#N)C(=O)c2ccncc2)n1 (stereo unspecified) | 1677 | 1733 | 4 | 31* | 11 | 2112*
C/C(=N\N=C1\NC(=O)CC(C(=O)O)S1)c1ccc(F)cc1 (stereo unspecified) | 2658* | 1450 | 2 | -6 | 16 | 1531
Cc1ccc(-c2nnc(NC3CCCCC3)c3ccccc23)cc1S(=O)(=O)N1CCN(C)CC1 | . | . | -1 | 5 | 2 | 1505
N#CC1=C2SCN(c3ccccc3)CN2C(=O)CC1c1c(Cl)cccc1Cl (stereo unspecified) | . | . | 6 | 2 | -4 | 1514
O=C(NC1CCCc2ccccc21)c1cccc(S(=O)(=O)N2CCOCC2)c1 (stereo unspecified) | 1961 | 1392 | -1 | 5 | 6 | 1451
CN(Cc1ccccc1)S(=O)(=O)c1ccc(Cl)nc1 | . | . | 12 | 3 | 6 | 1574
O=C(O)Cc1ccc(C(=O)c2ccc(Cl)cc2Cl)s1 | 2208 | 1693 | 0 | 7 | 0 | 1896
O=C(Nc1ccc(N2CCCCC2)cc1)c1ccccc1 | . | . | 7 | 0 | 19* | 1498
Cc1ccc(S(=O)(=O)N2CCCN(S(=O)(=O)c3ccc4c(c3)OCCO4)CC2)cc1 | . | . | -10 | 5 | 7 | 1679
SMILES | SRC1 TRFRET art | SRC3 TRFRET art | PPARg SRC-3 ag | PPARg SRC-2 ag | PPARg SRC1 recr | SRC2 TRFRET art
CCOc1ccc(-c2nn(-c3ccccc3)cc2/C=C2\SC(N)=NC2=O)cc1C | . | . | 29* | 3 | -1 | 1581
CC(C)N1CCN(Cc2ccc(C#CCCO)cc2)CC1CCO (stereo unspecified) | 1634 | 1653 | -1 | -5 | -10 | 1527
COc1ccc(-c2cc(-c3ccc(Br)cc3)nc3ncnn23)cc1OC | . | . | 19 | 18 | 13 | 2400*
CCNc1ccc2noc3c2c1C(=O)c1ccccc1-3 | . | . | 11 | 1 | 5 | 1616
CC(C)Cc1nc2sc3c(NCc4ccco4)ncnc3c2c2c1COC(C)(C)C2 | . | . | 2 | 106* | 4 | 4130*
Oc1ccc(NCc2cccc(OCc3ccc(F)cc3)c2)cc1 | 1688 | 1598 | 3 | -1 | 23* | 1856
Cc1cccc(-n2c(SCc3ccc([N+](=O)[O-])cc3)nnc2-c2c[nH]c3ccccc23)c1 | 1750 | 1754 | 9 | 7 | -2 | 1632
COc1ccc(NC(=O)CN(C)CC(=O)Nc2cccc(S(=O)(=O)N(C)c3ccccc3)c2)cc1 | 1767 | 1628 | 4 | 11 | 5 | 1785
COc1ccc(NCCNc2ccc(OC)cc2)cc1 | . | . | 4 | 2 | 20* | 1802
COC(=O)c1ccc(NC(c2ccc(Cl)cc2)P(=O)(OC)OC)cc1 (stereo unspecified) | 1752 | 1389 | -8 | -7 | -1 | 1439
O=C1CC(c2cc([N+](=O)[O-])ccc2Cl)c2c(ccc3ccccc23)N1 (stereo unspecified) | 1911 | 1581 | -1 | -4 | 1 | 1601
CCc1cc2ccc(OC)cc2nc1SCC(=O)NNC(=O)c1ccco1 | 2083 | 1814 | 10 | 21 | 15 | 2005*
Cc1cc2ncn(C(=O)c3c(-c4ccccc4Cl)noc3C)c2cc1C | . | . | 11 | 9 | 6 | 1567
Cc1cc(=O)[nH]c(SCC(=O)Nc2ccc(S(=O)(=O)N3CCCCC3)cc2)n1 | . | . | -13 | 6 | -3 | 1360
CC(C)(C)NC(=O)CSc1nc(O)cc(=O)n1-c1ccccc1F | . | . | 29* | -2 | 0 | 1528
CCCCOC(=O)N/N=C/C=C/c1ccccc1 | 2344* | 1739 | 6 | -1 | 11 | 1669
Cc1cc(C)cc(N2C(=O)CSC2c2cccs2)c1 (stereo unspecified) | 1726 | 1827 | 0 | 11 | 7 | 1989*
CC1Cc2ccccc2N1C(=O)CSc1nnc(-c2ccccc2)c(-c2ccccc2)n1 (stereo unspecified) | . | . | 2 | 0 | -3 | 3425*
O=c1c(Cl)nc2cc(Cl)ccc2n1CCNc1ncc(C(F)(F)F)cc1Cl | . | . | -6 | 3 | 32* | 1553
Cc1ccc(NC(=O)CN2CCN(CCN=CC3=C(O)CC(c4ccc(C)cc4)CC3=O)CC2)cc1 (stereo unspecified) | 1780 | 1719 | 3 | 4 | -2 | 1396
COC(=O)CCNc1n[nH]c(=O)[nH]c1=O | 1933 | 1714 | 7 | 8 | -1 | 1554
CC1(C)C(=O)Nc2ccccc2N1C(=O)COc1cccnc1[N+](=O)[O-] | 1811 | 1629 | -4 | -11 | -3 | 1468
CC(C)(C)c1ccc(-c2nnc3sc(-c4ccncc4)nn23)cc1 | . | . | -7 | 190* | 0 | 5672*
O=C(NCc1ccccc1Cl)C(=O)NCC1OCCN1S(=O)(=O)c1cccs1 (stereo unspecified) | 1881 | 1702 | 5 | -2 | 8 | 1668
CCOC(=O)c1sc(=NC(=O)c2ccc(OC)c(OC)c2)n(C)c1C | . | . | 1 | 4 | 80* | 1525
